# Most compounds without a hit are left out; they make up all but 2.4% or so of the library.
# Pol iota inh – DNA polymerase iota (human) inhibition; hit rate 1% among 390,000; Pol iota fluorescent replication assay, 10 min; Q9UNA4; Potency, µM (series often up to 115 µM), for inactives: at the highest dose activity, negative = inhibition, actives largely listed as inhibitors
#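 Pol iota at 10 nM preincubated 15 min with compounds at room temperature; reaction started with fluorescent substrate, 50 nM final. Fluorescence read kinetically at 0 and 10 min; buffer-only wells as negative control.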
# Pol eta inh-1 – DNA polymerase eta (human) inhibition | recombinant Pol eta, fluorescent DNA replication assay | Potency, µM (highest dose often 114 µM), without a hit: top-dose activity change, negative = inhibition, hits mostly inhibitors | hit rate 1.2% among 390,000 | AID 588591; also: % is scaled to controls: 0 for no effect and ±100 for the full control effect
#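 Fluorescent replication assay: 50 nM final substrate added after a 15 min room-temperature compound preincubation with 10 nM enzyme. Signal taken at 0 min and again at 10 min.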
# TDP1 inh – blocks human tyrosyl-DNA phosphodiesterase 1 | recombinant TDP1, AlphaScreen DNA substrate cleavage | Q9NUW8 | Potency, µM (titrated, usually from 130 µM), for the others: top-dose activity change, negative = inhibition, usual class: inhibitors | hit rate 0.28% among 350,000 | AID 485290; also: % is scaled to controls: 0 for no effect and ±100 for the full control effect; nearly all actives have a fitted effect of over 40% in size
#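 E. coli-derived human Tdp1, 1 nM final. Cpd preinc 15 min RT; substrate 15 nM final, 5 min RT; AS bead mix 10 ug/ml final, 10 min RT. Signal loss = tyrosine-FITC cleavage. No-enzyme wells = max signal.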
# FEN1 inh – blocks human flap endonuclease 1; P39748; Recombinant FEN1 flap cleavage, fluorescence, 15 min; Potency, µM (top dose mostly 114 µM), for the others: at the highest dose activity change, negative = inhibition, usual class: inhibitors; hit rate 0.35% among 390,000; AID 588795; also: % is scaled to controls: 0 for no effect and ±100 for the full control effect; nearly all actives have a fitted effect of over 65% in size
#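 Concentration–response screening of FEN1 (10 nM): 15 min compound preincubation at room temperature, reaction started with 50 nM substrate and read at 0 and 15 min. Corrected, normalized data were fitted by a four-parameter Hill equation.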
# Pol kappa inh-1 – DNA polymerase kappa (human) inhibition | purified Pol kappa, fluorescent DNA synthesis assay, 10 min | Potency, µM (titrated, usually from 107 µM), inactives show top-dose activity, negative = inhibition, most hits filed as inhibitors | hit rate 0.53% among 400,000 | AID 588579; also: % is scaled to controls: 0 for no effect and ±100 for the full control effect
# Target sequence (Q9UBT6 whole entry, looked up): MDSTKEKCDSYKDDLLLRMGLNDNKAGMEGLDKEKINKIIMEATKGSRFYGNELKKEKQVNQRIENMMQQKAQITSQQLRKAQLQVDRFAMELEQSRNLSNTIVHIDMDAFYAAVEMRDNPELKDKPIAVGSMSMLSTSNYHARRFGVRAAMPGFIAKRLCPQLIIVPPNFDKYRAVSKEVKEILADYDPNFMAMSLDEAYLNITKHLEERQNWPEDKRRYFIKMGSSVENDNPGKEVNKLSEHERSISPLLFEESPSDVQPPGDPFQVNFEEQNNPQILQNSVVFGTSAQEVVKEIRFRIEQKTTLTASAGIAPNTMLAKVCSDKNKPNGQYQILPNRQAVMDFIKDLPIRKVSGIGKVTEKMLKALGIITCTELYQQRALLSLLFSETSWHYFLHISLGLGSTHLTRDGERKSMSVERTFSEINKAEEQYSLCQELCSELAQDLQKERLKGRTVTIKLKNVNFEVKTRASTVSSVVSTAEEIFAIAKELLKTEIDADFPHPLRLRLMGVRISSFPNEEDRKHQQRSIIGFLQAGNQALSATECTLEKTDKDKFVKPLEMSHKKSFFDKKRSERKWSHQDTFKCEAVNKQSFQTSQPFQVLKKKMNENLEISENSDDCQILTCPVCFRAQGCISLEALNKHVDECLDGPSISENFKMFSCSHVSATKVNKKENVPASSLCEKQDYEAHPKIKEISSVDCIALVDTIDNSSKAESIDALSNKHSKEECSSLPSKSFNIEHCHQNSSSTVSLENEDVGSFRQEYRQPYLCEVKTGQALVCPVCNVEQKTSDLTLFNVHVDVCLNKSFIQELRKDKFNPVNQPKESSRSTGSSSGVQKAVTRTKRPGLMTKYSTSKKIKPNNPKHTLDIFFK
#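 First, compounds were pin-transferred onto 10 nM Pol kappa. After 15 min at room temperature, substrate was added to 50 nM final. Fluorescence was then measured kinetically at 0 and 10 min.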
# POLB inh – blocks human DNA polymerase beta activity; P06746; Pol beta primer extension/strand displacement, fluorescence kinetic; Potency, µM (series often up to 114 µM), without a hit: at the highest dose activity change, negative = inhibition, usual class: inhibitors; hit rate 1.3% among 340,000; also: % is scaled to controls: 0 for no effect and ±100 for the full control effect
#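 Homogeneous kinetic assay of primer extension and strand displacement by 10 nM Pol beta, preincubated 15 min at room temperature with compound before 50 nM substrate (final) was added. Read at 0 and 10 min; four-parameter Hill fit.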
# Pol kappa inh-2 – confirmation of human DNA polymerase kappa inhibitors. hit rate 76% among 920. Potency, µM, usual class: inhibitors. purified Pol-kappa, fluorescent strand-displacement substrate. shares compounds with Pol eta inh-1
# Pol eta inh-2 – confirmation of human DNA polymerase eta inhibitors | Potency, µM, hits mostly inhibitors | hit rate 64% among 2,600 | Pol eta primer extension, TAMRA/BHQ fluorescence, 10 min | AID 720502 | shares compounds with Pol eta inh-1
# The depositor's hits bear a star; ? = inconclusive; . = no result given; [ ] = remark or other dose. Calls follow the shape of the dose curve; as a rule, active = well fitted curve in the direction sought with a large enough effect; inconclusive = small, poorly fitted or top-dose-only effect, or another doubt; inactive = no such curve, though single readings can be large; an effect the other way counts as inactive or inconclusive. Potency is read from the fitted curve at half-maximal effect.
SMILES,Pol iota inh,Pol eta inh-1,TDP1 inh,FEN1 inh,Pol kappa inh-1,POLB inh,Pol kappa inh-2,Pol eta inh-2
COCCN(C(=O)COC(=O)c1cc2c(s1)CCCC2)c1c(N)n(Cc2ccccc2)c(=O)[nH]c1=O,50.1µM*,44.7µM*,.,-0.2%,?,.,.,?
CC(=O)c1ccc(S(=O)(=O)N(CCCO)Cc2cc3cc(C)ccc3[nH]c2=O)cc1,?,50.1µM*,-3.2%,-12.1%,-25.8%,39.8µM*,.,60.1*
CCOc1ccc(C(=O)c2oc3ccccc3c2NC(=O)c2cc(-c3ccccc3)on2)cc1,38.4%,0.6%,2.6%,3.0%,-14.1%,-19.0%,.,.
CCc1ccc(NC(=O)c2ccc(Cn3nc(N4CCN(c5ccccc5)CC4)ccc3=O)o2)cc1,?,20µM*,2.6%,-13.0%,-26.8%,?,?,?
Cc1nc(Nc2nc(-c3ccccc3)cc(=O)[nH]2)nc2ccccc12,64.1%,?,.,25.1µM*,-14.9%,.,.,?
COCCCNC(=O)c1sc2nc(C)c(C(=O)Nc3ccc(C)cc3C)c(-c3ccc(Cl)cc3)c2c1N,14.7%,-26.2%,5.9%,-10.1%,-20.7%,0.7%,.,.
Cc1c(CCC(=O)O)c(=O)oc2c(C)c3occ(-c4ccc(Cl)cc4)c3cc12,12.6µM*,22.4µM*,.,?,89.1µM*,22.4µM*,.,?
COCCCNC(=O)c1c(NC(=O)c2cc(=O)c3ccccc3o2)sc2c1CCCC2,27.7%,-17.9%,3.7%,4.7%,11.8%,1.8%,.,.
Cc1nn(-c2ccc(Cl)cc2)c2nc(-c3cccnc3)cc(C(F)(F)F)c12,14.4%,-7.5%,7.0%,-10.2%,-23.3%,0.4%,.,.
COc1cc(=O)n2c(-c3ccccc3)csc2n1,3.0%,-13.2%,2.1%,5.3%,-4.9%,-8.7%,.,.
O=C(NC1CC(=O)N(c2ccc(Cl)cc2)C1)c1ccc(S(=O)(=O)N2CCCC2)cc1 (stereo not given),11.5%,-5.7%,2.6%,-4.9%,-0.5%[60.1 µM],-0.8%,.,.
CCN(C(=O)CCS(=O)(=O)c1cc(Br)cc2c1N(C(=O)C1CC1)CC2)c1cccc(C)c1,-6.9%,-6.7%,0.0%,-3.8%,0.0%,-17.7%,.,.
CCOc1cc(/C=C2\CCCC(C(=O)C(F)(F)F)=C2O)ccc1O,7.5%,?,5.1%,?,-0.4%,50.1µM*,75.2*,.
COc1ccccc1N(CC(=O)NCCC1=CCCCC1)S(=O)(=O)c1ccccc1,-5.0%,-11.8%,6.0%,-23.0%,-5.3%,-0.7%,.,.
Cc1c(OC(C)C(=O)NC(Cc2c[nH]c3ccc(O)cc23)C(=O)O)ccc2c1oc(=O)c1ccccc12 (stereo not given),44.7µM*,20µM*,.,?,?,2.51µM*,.,?
O=C(Cc1nnc(CNC(=O)c2ccccc2)s1)Nc1ccc(C(F)(F)F)cc1Cl,.,.,0.9%,.,.,.,.,.
Cc1oc2c(c1C(=O)Nc1cccc(C(=O)O)c1)CCCC2,79.4µM*,50.1µM*,2.0%,-13.1%,-14.8%,?,.,?
COc1ccc(C(=O)OCc2cc(=O)n3nc(-c4cccs4)sc3n2)cc1,?,?,-1.9%,3.9%,-7.3%,?,.,?
Cc1cc(-c2n[nH]c(=S)n2/N=C/c2ccc(C)o2)n[nH]1,-20.3%,-12.0%,1.2%,0.6%,-2.4%,-0.8%,.,.
Cc1ccc(S(=O)(=O)C(CNS(=O)(=O)c2ccc(F)c(C(F)(F)F)c2)c2ccco2)cc1 (stereo not given),36.5%,-7.3%,-5.2%,19.0%,-11.0%[60.1 µM],-2.2%,.,.
CN(CCOc1ccccc1)C(=O)CCc1nc2sc3c(c2c(=O)[nH]1)CCCC3,25.1µM*,?,-11.6%,3.2%,-35.4%,?,.,?
CC1=N/C(=C/c2ccco2)C(=O)O1,?,10µM*,5.62µM*,-21.0%,50.1µM*,10µM*,.,30.1*
Cc1c(C(=O)Nc2nc(-c3ccc(F)cc3)ns2)oc2ccc(Cl)cc12,-3.5%,1.2%,4.7%,1.2%,-5.2%,2.0%,.,.
Cc1cc(C(=O)N/N=C/c2cc(Br)c(Br)o2)n[nH]1,14.1µM*,17.8µM*,-20.5%,8.2%,79.4µM*,44.7µM*,47.4*,60.1*
Cc1nnc(NS(=O)(=O)c2ccc(N=Nc3ccc(N)nc3N)cc2)s1,15.8µM*,20µM*,.,?,79.4µM*,.,.,47.8*
SMILES,Pol iota inh,Pol eta inh-1,TDP1 inh,FEN1 inh,Pol kappa inh-1,POLB inh,Pol kappa inh-2,Pol eta inh-2
CCOc1ccc(C(=O)N/N=C/c2ccc(-c3ccc(S(=O)(=O)Nc4ncccn4)cc3)o2)cc1,17.8µM*,22.4µM*,-8.8%,?,?,-3.4%,23.8*,?
O=C(Nc1ccc(Br)cc1F)c1cc(S(=O)(=O)NCc2ccc(F)cc2)ccc1F,18.2%,-4.9%,2.6%,-4.1%,-15.3%[60.1 µM],18.3%,.,.
Cc1cccc(N=C2NC(=O)/C(=C/C=C/c3ccco3)S2)c1,17.8µM*,20µM*,3.4%,?,?,20µM*,.,?
O=C(O)c1cc(C(=O)O)cc(N2C(=O)CSC2=S)c1,22.4µM*,?,-7.5%,?,89.1µM*,1.7%,?,30.1*
CCCOc1cccc(C2c3c(oc4ccc(F)cc4c3=O)C(=O)N2c2nc(C)c(C(C)=O)s2)c1 (stereo not given),-9.3%,-12.6%,-1.1%,-11.8%,-23.8%,41.0%,.,.
CS(=O)(=O)N(CC(=O)NCCSCc1ccccc1)c1ccccc1Cl,17.6%,-10.5%,.,9.1%,-1.5%,22.4%,.,.
COc1ccc(-c2cn3cccnc3n2)cc1NC(=O)Nc1cc(C)ccc1C,?,79.4µM*,.,-16.0%,-13.1%,-14.5%,15*,?
COc1ccc(Br)cc1/C=C/C(=O)NC(=S)Nc1ccc(Cl)c(C(=O)O)c1,17.3%,25.1µM*,5.3%,?,2.1%,12.5%,?,.
COc1ccc(C)cc1N/C(N)=N/c1nc(C)cc(C)n1,8.9%,-5.2%,8.8%,-4.7%,-5.7%,13.3%,.,.
CCSc1nnc(NC(=O)C2CC=CCC2C(=O)O)s1 (stereo not given),?,20µM*,56.2µM*,-12.4%,-3.3%,31.6µM*,.,?
CSc1cc2c(s1)c1cnn(Cc3ccccc3F)c(=O)c1n2C,.,.,0.5%,.,.,.,.,.
Cc1ccc(CNC(=O)C2CCCN(S(=O)(=O)c3cccc4nsnc34)C2)cc1 (stereo not given),34.1%,-13.1%,4.7%,13.5%,4.4%,22.7%,.,.
O=C(CCCOc1ccc(Cl)cc1Cl)NC(Cc1ccccc1)C(=O)O (stereo not given),-1.8%,-8.6%,.,2.6%,-8.6%,.,.,.
CC(=O)Nc1ccc(S(=O)(=O)N(C)c2ccc(OCCOc3cccc(C)c3)cc2)cc1,31.6µM*,20µM*,12.6µM*,9.7%,?,.,37.7*,?
COc1ccc(CCNC(=O)c2c(C)oc3ncn(CC(C)C)c(=O)c23)c(OC)c1,-2.8%,-19.0%,-4.2%,-4.4%,-0.7%,-0.7%,.,.

# Screening results: PubChem, National Center for Advancing Translational Sciences (NCATS)
